Measured values: the supplement of paper PMC12350171
Where a name gives a salt, the structure may show the parent alone.

Key:
Settings in all cases: 20 µM
[1] = system: Salmonella enterica typhimurium; test: growth AUC normalised to DMSO control (fraction of control); higher = less growth inhibition, active = hit call of the paper
In short: (§1)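 Pathogens passaged twice anaerobically were inoculated at a starting OD578 of 0.01 into pre-reduced mGAM plates with drug at 20 μM and 1% DMSO, sealed with breathable membranes. Haemophilus parainfluenzae medium was supplemented with hemin and NAD. OD578 was read hourly for 24 h, with three biological replicates. Growth-curve AUC was computed by the trapezoidal rule up to the exponential-to-stationary transition and normalised to DMSO controls on the same plate.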

[2] = system: Shigella flexneri; test: as above
In short: as §1

[3] = system: Vibrio cholerae; test: as above
In short: as §1

[4] = system: Yersinia pseudotuberculosis; test: as above
In short: as §1

[5] = system: P. vulgatus RND KO; test: growth AUC normalised to DMSO control (median) (fraction of control); higher = less growth inhibition, active = hit call of the paper
In short: (§2)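 For normalised area under the curve, growth curves were truncated at entry into stationary phase, integrated by the trapezoidal rule and divided against vehicle wells on the same plate. The curves came from strains passaged twice overnight without oxygen and then grown in mGAM in 96-well plates at a starting OD578 of 0.01. Each well held an approved-drug library compound at 20 μM with 1% DMSO, and OD578 was read hourly for 24 h in an anaerobic incubator. Values are medians of three biological replicates.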

[6] = system: P. vulgatus WT; test: as above
In short: as §2

[7] = system: S. enterica typhimurium WT; test: as above
In short: as §2

[8] = system: S. enterica typhimurium tolC KO; test: as above
In short: as §2

Measured: growth AUC normalised to DMSO control
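Throughout, for growth AUC normalised to DMSO control (median): active when median AUC fell below 0.1.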

Oc1ncnc2[nH]ncc12 [Allopurinol]
inactive: [1] 0.996 | [2] 1.03 | [3] 1.02 | [4] 1 | [5] 1.03 | [6] 1.04 | [7] 0.999 | [8] 0.99

O=C(c1ccc(F)cc1)C1CCN(CCn2c(=O)[nH]c3ccccc3c2=O)CC1 [Ketanserin tartrate hydrate]
inactive: [1] 1.01 | [2] 1.03 | [3] 0.894 | [4] 1 | [5] 1.03 | [6] 1.05 | [7] 1.02 | [8] 0.997

CCOC(=O)C1=C(C)NC(C)=C(C(=O)OCC)C1c1ccccc1/C=C/C(=O)OC(C)(C)C [Lacidipine]
inactive: [1] 1.01 | [2] 1 | [3] 1.02 | [4] 1.02 | [5] 1.07 | [6] 1.06 | [7] 1 | [8] 1

CCN(CC)CCNC(=O)c1cc(Cl)c(N)cc1OC [Metoclopramide monohydrochloride]
inactive: [1] 0.994 | [2] 0.978 | [3] 0.989 | [4] 0.993 | [5] 0.977 | [6] 0.971 | [7] 1 | [8] 1

CC(C)(C(=O)c1cccnc1)c1cccnc1 [Metyrapone]
inactive: [1] 0.996 | [2] 0.992 | [3] 0.965 | [4] 0.989 | [5] 0.996 | [6] 0.981 | [7] 1 | [8] 0.996

CN(C)CCOC(c1ccc(Cl)cc1)c1ccccn1 (centres undefined) [Carbinoxamine maleate salt]
inactive: [1] 1.01 | [2] 1.08 | [3] 1.04 | [4] 0.989 | [5] 1.07 | [6] 1.09 | [7] 1 | [8] 0.997

NCCCCCC(=O)O [Aminocaproic acid]
inactive: [1] 0.999 | [2] 1.06 | [3] 1.07 | [4] 1.02 | [5] 1.07 | [6] 1.1 | [7] 1.02 | [8] 1

CN1CCN(C2=Nc3cc(Cl)ccc3Nc3ccccc32)CC1 [Clozapine]
inactive: [1] 1.02 | [2] 1.05 | [3] 0.969 | [4] 1 | [5] 1.01 | [6] 1.02 | [7] 1 | [8] 0.977

O=C(CCCN1CCC(O)(c2ccc(Br)cc2)CC1)c1ccc(F)cc1 [Bromperidol]
inactive: [1] 1.02 | [2] 0.984 | [3] 0.999 | [4] 0.997 | [5] 0.999 | [6] 1.01 | [7] 0.998 | [8] 0.974

OCCN1CCN(CC/C=C2/c3ccccc3Sc3ccc(Cl)cc32)CC1 [Zuclopenthixol dihydrochloride]
inactive: [1] 0.996 | [2] 0.972 | [3] 0.946 | [4] 0.998 | [5] 0.928 | [6] 0.962 | [7] 0.992 | [8] 0.887

CCCCNc1cc(C(=O)O)cc(S(N)(=O)=O)c1Oc1ccccc1 [Bumetanide]
inactive: [1] 0.969 | [2] 0.991 | [3] 0.982 | [4] 0.995 | [5] 1.01 | [6] 1.01 | [7] 0.996 | [8] 0.991

COC(=O)Nc1nc2cc(Sc3ccccc3)ccc2[nH]1 [Fenbendazole]
inactive: [1] 0.996 | [2] 1.01 | [3] 0.995 | [4] 1.01 | [5] 1.01 | [6] 1.01 | [7] 1.01 | [8] 0.987

CC(=O)OCC(=O)[C@@]12OC(C)(C)O[C@@H]1C[C@H]1[C@@H]3C[C@H](F)C4=CC(=O)C=C[C@]4(C)[C@@]3(F)[C@@H](O)C[C@@]12C [Fluocinonide]
inactive: [1] 0.994 | [2] 0.97 | [3] 0.973 | [4] 1.12 | [5] 0.967 | [6] 0.951 | [7] 1.01 | [8] 0.995
